# Calls of active or inactive are those of the source.
# Legend:
# [1] = tested on: Human papillomavirus type 1a protein E7 (residues 44-93); test: small molecules binding HPV E7 44-93 – biochemical, small-molecule microarray, residues 44-93, 635 nm fluorescence, primary screen (AID 1108); conditions: fluorescence 635 nm, higher = more signal;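 also: E7 fragment applied at 1 µg/mL in TBST for 1 h at 4 C; score combines spot fluorescence with its signal to noise ratio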
# [2] = hepatitis C replication reporter changes, two-sided – Huh7 cells, luciferase reporter, HCV replication inhibitor project, primary screen (AID 1109); conditions: Huh7 HCV replicon luciferase reporter, 48 h; higher = more signal;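 also: huh7 hepatoma cells harbouring a luciferase neomycin HCV replicon reporter; luciferase luminescence as measure of HCV replicon replication; test concentration not given here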
# [3] = molecular target: Left-right determination factor 2 (Homo sapiens) (UniProt O00292); test: small molecules binding LEFTY2 protein – biochemical, small-molecule microarray, 635 nm fluorescence scan, primary screen (AID 1110); conditions: higher = more signal
# [4] = molecular target: Calmodulin-1 (Homo sapiens) (UniProt P0DP23); test: small molecules binding calmodulin-1 with EGTA – biochemical, small-molecule microarray, Cy5-labelled CALM1, profiling panel (AID 1111); conditions: Cy5-CALM1 binding fluorescence, higher = more signal;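 also: labelled calmodulin applied in Tris saline Tween buffer holding calcium plus EGTA and DTT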
# [5] = molecular target: Calmodulin-1 (Homo sapiens) (UniProt P0DP23); test: small molecules binding Ca-loaded calmodulin-1 – biochemical, small-molecule microarray, Cy5-labelled CALM1, plus calcium, artefact control for SMM control-protein annotation, profiling panel (AID 1112); conditions: Cy5-CALM1 binding fluorescence, higher = more signal;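 also: score merges spot fluorescence with signal to noise from triplicate slides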
# [6] = probe aWnt5a binding to arrayed compounds – biochemical, biotinylated probe, 635/667 nm fluorescence, primary screen (AID 1113); conditions: small-molecule microarray, higher = more signal;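 also: score merges 667 nm fluorescence intensity with signal-to-noise per printed feature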
# [7] = probe aShh binding to arrayed compounds – biochemical, biotinylated probe, 635/667 nm fluorescence, primary screen (AID 1114); conditions: small-molecule microarray, higher = more signal;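 also: probe is biotin-labelled aShh protein from a stem cell growth factor screen; measures binding of labelled protein to compounds printed on the slide; score merges feature fluorescence at 667 nm with signal-to-noise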
# [8] = probe aNog binding to arrayed compounds – biochemical, biotinylated probe, 635/667 nm fluorescence, primary screen (AID 1115); conditions: small-molecule microarray, higher = more signal;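 also: probe is biotinylated aNog protein used at 0.15 µg/mL for 1 h at 4 C; z-score combines 667 nm fluorescence of each spot with its signal to noise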
# [9] = molecular target: Torsin-1A-interacting protein 1 (Homo sapiens) (UniProt Q5JTV8); test: compound microarray binding of lysate hLAP1 – cell lysate, small-molecule microarray, COS7 lysate, 635/667 nm fluorescence, primary screen (AID 1116); conditions: 635 nm fluorescence, higher = more signal
# [10] = molecular target: Alpha-bungarotoxin (Bungarus multicinctus) (UniProt P60615); test: compounds binding labelled alpha-BTX control protein – biochemical, small-molecule microarray, Alexa647 label, 635/667 nm fluorescence, artefact control for SMM control protein annotation, profiling panel (AID 1117); conditions: alpha-BTX-A647 binding fluorescence, higher = more signal
# [11] = molecular target: Albumin (Bos taurus) (UniProt P02769); test: compounds binding labelled BSA control protein – biochemical, small-molecule microarray, Alexa647 label, 635/667 nm fluorescence, artefact control for SMM control protein annotation, profiling panel (AID 1118); conditions: BSA-A647 binding, fluorescence 635 nm, higher = more signal;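 also: score merges 667 nm emission intensity and signal-to-noise per printed compound spot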
# [12] = probe aXIP binding to arrayed compounds – biochemical, NeuroSMM set, 635/667 nm fluorescence, primary screen (AID 1119); conditions: small-molecule microarray, higher = more signal, called active from +8 up or from −8 down;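 also: probe is the protein aXip251-270 applied at 1 µg/mL to compound-printed slides; binding of probe to printed compounds measured as 667 nm fluorescence plus signal to noise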
# [13] = probe aNOTCH3 binding on compound microarray – biochemical, small-molecule microarray, 635/667 nm fluorescence, primary screen (AID 1120); conditions: higher = more signal;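 also: probe is a biotin-tagged antibody raised against NOTCH3 rather than NOTCH3 protein; score merges spot fluorescence near 667 nm with spot signal to noise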
# [14] = probe aNOTCH2 binding on compound microarray – biochemical, small-molecule microarray, 635/667 nm fluorescence, primary screen (AID 1121); conditions: higher = more signal;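 also: score merges feature fluorescence read at 667 nm with its signal to noise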
# [15] = molecular target: Carbonic anhydrase 2 (Homo sapiens) (UniProt P00918); test: compounds binding carbonic anhydrase 2 – biochemical, small-molecule microarray, Alexa647-labelled CAII, profiling panel (AID 1122); conditions: CAII-A647 binding fluorescence, higher = more signal
# [16] = COS7 lysate on small-molecule microarray, probe aHis, 635 nm (AID 1123); conditions: COS7 cell lysate, fluorescence, higher = more signal;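 also: z-score combines 667nm fluorescence intensity with signal-to-noise per printed compound spot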
# [17] = probe aLAP1 signal on lysate-treated microarray – cell lysate, small-molecule microarray, COS7 lysate, primary screen (AID 1124); conditions: probe aLAP1, fluorescence, higher = more signal;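 also: lysate comes from COS7 cells expressing LAP1 and is applied at 0.3 µg/mL; score merges spot fluorescence near 667 nm with signal-to-noise over triplicate slides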
# [18] = tested on: Sam68 (KHDRBS1); test: compounds binding KHDRBS1 protein – biochemical, small-molecule microarray, 635 nm fluorescence, primary screen (AID 1125); conditions: higher = more signal;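 also: score merges 667 nm channel intensity with signal to noise over triplicate slides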
# [19] = tested on: Chordin-like protein 2 (CHRDL2); test: compounds binding chordin-like 2 – biochemical, small-molecule microarray, 635 nm fluorescence, primary screen (AID 1126); conditions: fluorescence 635 nm, higher = more signal;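 also: printed compound slides probed with Chrdl2 protein at 4 µg/mL for 1 h at 4 C; score merges 667 nm emission intensity with signal to noise over three replicate slides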
# [20] = molecular target: Concanavalin-A (Canavalia ensiformis) (UniProt P02866); test: compounds binding concanavalin A lectin – biochemical, small-molecule microarray, Alexa647 label, 635 nm, artefact control for SMM control protein annotation, primary screen (AID 1127); conditions: ConA-A647 binding fluorescence, higher = more signal;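 also: z combines 667 nm emission intensity with signal-to-noise across three replicate slides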
# Concanavalin-A (Canavalia ensiformis), sequence (P02866 whole entry, looked up): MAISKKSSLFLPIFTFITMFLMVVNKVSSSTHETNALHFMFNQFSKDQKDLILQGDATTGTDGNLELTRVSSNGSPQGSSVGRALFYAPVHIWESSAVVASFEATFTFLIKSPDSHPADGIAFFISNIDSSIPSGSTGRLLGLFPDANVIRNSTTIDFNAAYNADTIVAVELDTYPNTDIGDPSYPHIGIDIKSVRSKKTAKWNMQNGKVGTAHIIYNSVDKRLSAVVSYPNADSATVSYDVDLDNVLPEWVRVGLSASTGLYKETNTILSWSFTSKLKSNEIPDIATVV
# Torsin-1A-interacting protein 1 (Homo sapiens), sequence (Q5JTV8 whole entry, looked up): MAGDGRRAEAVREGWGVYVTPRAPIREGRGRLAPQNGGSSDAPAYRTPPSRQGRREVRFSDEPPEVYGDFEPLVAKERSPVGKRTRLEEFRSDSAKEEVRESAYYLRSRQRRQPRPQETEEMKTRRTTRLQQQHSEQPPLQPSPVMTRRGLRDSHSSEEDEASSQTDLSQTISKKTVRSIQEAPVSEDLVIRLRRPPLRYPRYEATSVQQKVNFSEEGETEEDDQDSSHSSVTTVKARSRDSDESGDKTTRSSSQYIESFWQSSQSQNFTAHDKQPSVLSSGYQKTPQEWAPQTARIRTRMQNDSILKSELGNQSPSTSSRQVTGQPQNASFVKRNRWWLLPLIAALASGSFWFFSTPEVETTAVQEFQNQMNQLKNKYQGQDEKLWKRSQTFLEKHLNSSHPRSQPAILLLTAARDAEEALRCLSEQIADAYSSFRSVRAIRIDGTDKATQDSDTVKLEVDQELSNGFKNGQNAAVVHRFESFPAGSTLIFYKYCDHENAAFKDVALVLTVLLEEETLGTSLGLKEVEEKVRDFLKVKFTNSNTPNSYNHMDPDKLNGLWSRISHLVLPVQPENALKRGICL
# Left-right determination factor 2 (Homo sapiens), sequence (O00292 whole entry, looked up): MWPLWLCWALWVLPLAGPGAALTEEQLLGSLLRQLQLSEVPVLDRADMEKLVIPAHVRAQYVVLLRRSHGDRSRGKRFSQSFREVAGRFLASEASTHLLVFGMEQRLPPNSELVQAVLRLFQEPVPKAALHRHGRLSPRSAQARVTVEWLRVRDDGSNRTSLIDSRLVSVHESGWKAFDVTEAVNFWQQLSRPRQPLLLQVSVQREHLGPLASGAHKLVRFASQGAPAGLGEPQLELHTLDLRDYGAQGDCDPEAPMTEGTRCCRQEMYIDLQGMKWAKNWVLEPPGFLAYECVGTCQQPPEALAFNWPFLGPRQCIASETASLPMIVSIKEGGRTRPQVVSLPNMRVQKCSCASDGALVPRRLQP
# Albumin (Bos taurus), sequence (P02769 whole entry, looked up): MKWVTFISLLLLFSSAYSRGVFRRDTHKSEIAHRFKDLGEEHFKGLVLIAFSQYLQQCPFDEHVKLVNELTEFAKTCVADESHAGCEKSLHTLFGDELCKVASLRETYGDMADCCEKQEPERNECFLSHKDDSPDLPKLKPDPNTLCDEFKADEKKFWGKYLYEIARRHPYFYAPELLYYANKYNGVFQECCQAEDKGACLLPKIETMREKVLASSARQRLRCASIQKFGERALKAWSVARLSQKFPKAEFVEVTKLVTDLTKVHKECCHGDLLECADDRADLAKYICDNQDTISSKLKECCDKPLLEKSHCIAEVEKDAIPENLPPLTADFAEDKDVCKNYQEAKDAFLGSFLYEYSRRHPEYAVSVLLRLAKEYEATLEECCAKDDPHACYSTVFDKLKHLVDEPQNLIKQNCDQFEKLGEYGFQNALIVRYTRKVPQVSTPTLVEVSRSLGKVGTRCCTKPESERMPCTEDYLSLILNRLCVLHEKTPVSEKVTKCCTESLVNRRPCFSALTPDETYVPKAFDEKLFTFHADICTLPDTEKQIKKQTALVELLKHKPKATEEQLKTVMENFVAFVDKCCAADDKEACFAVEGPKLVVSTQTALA
# Alpha-bungarotoxin (Bungarus multicinctus), sequence (P60615 whole entry, looked up): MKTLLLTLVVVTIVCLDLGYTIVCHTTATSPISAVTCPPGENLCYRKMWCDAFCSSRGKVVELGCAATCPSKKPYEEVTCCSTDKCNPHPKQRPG
SMILES,composite z-score [1],z-score [2],composite z-score [3],composite z-score [4],composite z-score [5],composite z-score [6],composite z-score [7],composite z-score [8],composite z-score [9],composite z-score [10],composite z-score [11],composite Z-score [12],composite z-score [13],composite z-score [14],composite z-score [15],composite z-score [16],composite z-score [17],composite z-score [18],composite z-score [19],composite z-score [20]
CC(C)(C)N1CC=CC23O[C@@H]4C=CCOC(=O)[C@@H]4[C@H]2C(=O)N(CCCCCCO)[C@@H]3C1=O (stereo not given in full),-1.38,0.397,-0.84,-0.243,-0.123,-0.206,-0.291,-0.357,-0.252,-0.348,0.277,0.395 (inactive),-0.359,-0.112,0.879,-0.112,0.483,-0.551,-0.677,-0.375
COCCOC(=O)N1C(=O)[C@@]2(c3cc(C#CC4(O)CCCCCC4)ccc31)[C@H](c1ccc(O)cc1)N1[C@H](c3ccccc3)[C@H](c3ccccc3)OC(=O)[C@H]1[C@@H]2C(=O)NC[C@H](O)c1ccccc1,1.05,-1.03,0.951,0.896,0.524,-0.0339,0.14,0.0896,1.6,1.76,0.179,0.534 (inactive),-0.0133,0.0296,0.522,2.46,1.46,1.3,0.97,1.02
COC(=O)[C@@]1(Cc2ccccc2)[C@@H]2C(=CC(=O)[C@H]2CC(=O)C(=O)N(C)C)CN1C(=O)c1ccccc1,0.883,-2.36,0.25,1.31,0.477,0.188,0.21,1.46,0.275,0.409,0.93,-0.0478 (inactive),0.462,0.23,0.808,2.61,0.931,1.2,-0.202,1.08
COCCOC(=O)N1C(=O)[C@@]2(c3cc(C#CC4=CCCCC4)ccc31)[C@H](c1ccccc1OCCO)N1[C@H](c3ccccc3)[C@H](c3ccccc3)OC(=O)[C@H]1[C@@H]2C(=O)Nc1nc2ccccc2s1,1.33,-2.23,0.526,1.36,0.13,-0.0236,0.0253,0.904,0.666,1.48,0.526,-0.243 (inactive),0.158,-0.0047,0.236,1.06,-0.375,1.32,0.454,1.15
C[C@@H]1NC(=O)[C@@]23C(=O)N[C@@H](Cc4ccccc4)C2[C@H](C)[C@@]2(C)O[C@H]2C3/C=C/C/C=C\CNC(=O)[C@@H]2CCCN2C1=O (stereo not given in full),-0.496,0.606,-0.301,-0.535,-0.556,-0.196,-0.0553,-0.122,-0.313,-0.123,-0.397,-0.433 (inactive),-0.078,-0.139,0.742,-0.0175,-0.11,-1,0.18,-0.327
O=C1C[C@@](C(=O)NCCN2CCOCC2)(c2ccc([N+](=O)[O-])cc2)[C@@H](c2ccc(CO)cc2I)N1C1CCCCC1,1.18,-2.66,0.369,-0.413,-0.173,-0.0445,0.0611,0.079,0.646,1.43,0.614,0.142 (inactive),-0.095,-0.14,0.659,1.74,1.07,0.761,0.473,0.416
